# A selection: hits, their analogues and other compounds. The true share with any hit is near 2.3%.
# GLD-1 TGE inh – GLD-1-TGE RNA interaction inhibition (C. elegans) | purified GLD-1 + fluorescein TGE RNA, fluorescence polarization | inhibition, % at 5.96 µM | 320,000 tested, 0.44% active | AID 2280;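 active = percent inhibition above a per-plate cutoff, the plate mean of test compounds plus 3 SD, cut at about 30% in these data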;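 also: 0% = DMSO wells with GLD-1 and probe and 100% = wells lacking GLD-1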
# Mcl1-Noxa inh – disrupts binding of human Mcl-1 to Noxa peptide; Q07820; TR-FRET Mcl-1/Noxa peptide binding, 2 h; inhibition, % at 21.7 µM; 220,000 tested, 1.5% active;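 active = compounds that cut the protein-peptide binding signal by more than 50% relative to plate controls in a single-dose test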;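 also: His-tagged Mcl-1 with rhodamine Noxa BH3 peptide and terbium anti-His antibody; 0% = Mcl-1 plus Noxa peptide wells and 100% = peptide-only wells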
# Target sequence (Q07820 whole entry, looked up): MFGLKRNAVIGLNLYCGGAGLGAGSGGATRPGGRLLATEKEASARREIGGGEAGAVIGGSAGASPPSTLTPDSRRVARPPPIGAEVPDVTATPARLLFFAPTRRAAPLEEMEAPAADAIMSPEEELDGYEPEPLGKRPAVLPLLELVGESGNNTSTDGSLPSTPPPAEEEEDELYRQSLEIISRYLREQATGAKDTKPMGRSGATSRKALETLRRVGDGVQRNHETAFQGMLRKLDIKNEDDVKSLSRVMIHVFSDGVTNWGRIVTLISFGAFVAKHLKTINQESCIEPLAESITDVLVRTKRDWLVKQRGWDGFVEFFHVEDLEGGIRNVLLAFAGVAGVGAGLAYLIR
# Mcl1 Bid PPI – Mcl-1/Bid interaction inhibition | inhibition, % at 21.7 µM | TR-FRET Mcl-1/Bid-Dy647 peptide binding, 1536-well | AID 1021 | Q07820 | 220,000 tested, 0.97% active;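 active = compounds that cut the binding signal by more than half at the single screening dose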;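 also: His-tagged Mcl-1 with europium anti-His antibody binding Bid BH3 peptide; 0% = Mcl-1 plus peptide wells and 100% = peptide-only wells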
# Mcl-1 Bim block – disrupts Bim peptide binding to human Mcl-1 | Q07820 | Bead-based flow cytometry, Bim peptide-Mcl-1 binding | inhibition, % at 10 µM | 190,000 tested, 0.1% active; in the data active = inhibition above about 40%;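 also: 0% = no compound tracer wells and 100% = peptide blocker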
# MCL1 BIM primary – MCL1-BIM-BH3 interaction inhibition (human); inhibition, % at 10.9 µM; AID 2057; 320,000 tested, 0.68% active; Q07820; GST-MCL1 / FITC-Bim-BH3 fluorescence polarization;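 active = inhibition above the mean inhibition of all tested compounds plus 3 SD, set per campaign, cut at about 40% in these data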;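 also: 0% = DMSO wells and 100% = unlabeled Bim-BH3 peptide control; higher means more loss of mP so more displacement of Bim peptide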
# Bcl-xL primary – Bcl-xL (human) inhibition; GST-Bcl-xL / FITC-Bim BH3 peptide fluorescence polarization; inhibition, % at 10.9 µM; 320,000 tested, 0.7% active; AID 2129;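 active = inhibition above the mean of all tested compounds plus 3 SD, cutoff set per campaign, cut at about 30% in these data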;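 also: 0% = DMSO wells and 100% = unlabeled Bim-BH3 peptide competitor; inhibitors lower millipolarization by displacing the labeled peptide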
# * = called active by the depositor; · = no result given.
SMILES,GLD-1 TGE inh,Mcl1-Noxa inh,Mcl1 Bid PPI,Mcl-1 Bim block,MCL1 BIM primary,Bcl-xL primary
O=C(O)CCCN1C(=O)/C(=C/c2cn(-c3ccccc3)nc2-c2cccs2)SC1=S,·,87*,78*,-1,·,·
C=C(C)CNC(=S)N/N=C/c1c(F)cccc1F,5,11,-34,-1,1,1
CCN1CCN(CC(=O)Nc2cc3c(cc2C(C)=O)OCO3)CC1,-5,21,58*,2,8,6
O=C(CN1CCN(c2ccccc2O)CC1)Nc1cc([N+](=O)[O-])ccc1Cl,4,67*,-25,-2,5,2
Cc1ccc2[nH]c(O)c(N=NC(=O)c3ccc(NS(=O)(=O)c4cccs4)cc3)c2c1,7,71*,11,·,19,12
Cn1nc(-c2ccc(N3CCN(CCO)CC3)c([N+](=O)[O-])c2)c2ccccc2c1=O,-7,8,-9,-3,8,1
O=C(O)CCc1nc(-c2ccccc2)no1,4,24,8,-1,-6,-1
CNC(=O)c1sc(-c2ccccn2)nc1C,-6,8,-2,59*,7,2
NC(=O)c1ccsc1NC(=O)c1ccc(N2CCCC2=O)cc1,-10,55*,-2,0,5,3
COc1cccc(C(=O)NCCCNC(=O)c2cccc(OC)c2)c1,-3,·,·,·,-4,-5
O=C(CN1C(=O)NC2(CCCC2)C1=O)NCc1ccc(Cl)cc1,3,·,·,·,·,·
COC(=O)c1ccc(OCCCCN2CC(C)OC(C)C2)cc1 (stereo unspecified),-5,32,52*,-1,-11,-4
COc1cccc(N2CCN(C(=O)NC3CCCCC3)CC2)c1,0,11,94*,-1,0,-1
CC(=O)c1ccc(NC(=O)c2ccccc2-c2ccccc2C(=O)O)cc1,2,·,·,·,0,1
C#CCOCCOCCOCCNc1nc(N2CCN(C(=O)[C@H](Cc3cc4ccccc4[nH]3)n3cc(C(N)CC(C)C)nn3)CC2)nc(N2CCN(C(=O)[C@H](CCC(=O)O)n3cc(C(N)[C@H](C)CC)nn3)CC2)n1 (stereo partly specified),5,31,63*,-1,8,5
Cc1sc2nc(CN3CCOCC3)nc(N3CCN(S(=O)(=O)c4ccccc4)CC3)c2c1C,5,·,·,·,-1,-4
O=C(Nc1ccc2c(c1)OCO2)c1cnn2c(C(F)(F)F)cc(-c3ccco3)nc12,4,5,-11,-2,6,2
COc1ccccc1OCCCC(=O)Nc1ccc(N2CCOCC2)cc1,6,11,-45,1,8,4
CS(=O)(=O)c1ccc(Cl)c(NC(=O)CSc2n[nH]c(N)n2)c1,6,·,·,·,0,4
COC(=O)c1cc2sc(Cl)cc2n1CC(=O)Nc1cccc(SC)c1,3,-7,96*,0,-4,-3
Cc1ccc(N(Cc2cc(=O)[nH]c3ccccc23)C(=O)CCl)c(C)c1,5,·,·,·,7,5
CCOc1cc(/C=N/Nc2nncc(-c3ccccc3)n2)ccc1O,1,33,-43,6,9,10
CC1(O)C(=O)C=C2C=C(C3CC3)OC=C2C1=O (stereo unspecified),23,·,·,·,31,21
C#CCOCCOCCOCCNc1nc(N2CCN(C(=O)[C@H](Cc3cc4ccccc4[nH]3)n3cc([C@@H](N)C(C)CC)nn3)CC2)nc(N2CCN(C(=O)[C@H](CCCCN)n3cc([C@@H](N)CC(C)C)nn3)CC2)n1 (stereo partly specified),-4,40,78*,0,-6,3
CC(C)CC1NC(=O)c2ccccc2-n2c1nc1ccc(Cl)cc1c2=O (stereo unspecified),6,·,·,·,·,·
SMILES,GLD-1 TGE inh,Mcl1-Noxa inh,Mcl1 Bid PPI,Mcl-1 Bim block,MCL1 BIM primary,Bcl-xL primary
C#CCn1c(=NC(=O)c2ccc(Br)s2)sc2cc(NC(C)=O)ccc21,-4,-31,58*,-13,-2,0
CCCCCn1c(C)c2c(OCC)cccc(=O)c2c1C,4,12,-96,·,10,8
CS(=O)(=O)N1CCN(Cc2ccc(C(F)(F)F)cc2)CC1,3,19,52*,0,-13,-5
C=C(C)Cn1c(CN(C)Cc2ccccc2)nc2c1c(=O)n(C)c(=O)n2C,4,·,·,·,2,5
CCC(=O)OCCNc1cc(Sc2nc3ccccc3[nH]2)c2nonc2c1[N+](=O)[O-],0,57*,-72,1,9,10
COc1cc(/C=N/Nc2ccc(F)cc2F)cc(OC)c1O,6,62*,-76,9,26,17
CC1C(=O)NN=C1C(=O)N/N=C\c1ccc(O)cc1O (stereo unspecified),-1,74*,-75,1,8,5

# Screening data: PubChem, several laboratories
